Results reported in PubChem BioAssay.
Activity calls are given as the source filed them.

What was measured:
[1] = small molecules captured by biotinylated probe aFSTL3 – biochemical, small-molecule microarray, fluorescence 635/667, stem cell growth factor project, primary screen (AID 1064); details: higher = more signal;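 also: measures binding of the biotinylated anti-FSTL3 antibody to printed compounds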
[2] = binders from COS7 lysate, DM2A8 probe, primary screen, torsin A project, cell lysate, small-molecule microarray, fluorescence 635/667 (AID 1065); details: higher = more signal, COS7 lysate expressing mutant human TOR1A
[3] = small molecules captured by biotinylated probe aFGF2 – biochemical, small-molecule microarray, fluorescence 635/667, stem cell growth factor project, primary screen (AID 1067); details: higher = more signal;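 also: measures binding of biotinylated aFGF2 protein to printed compounds on slides; z-score merges feature fluorescence and signal-to-noise across triplicate slides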
[4] = small molecules captured by biotinylated probe aFGF10 – biochemical, small-molecule microarray, fluorescence 635/667, stem cell growth factor project, primary screen (AID 1071); details: higher = more signal;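 also: score merges 667 nm spot intensity and signal to noise from triplicate slides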
[5] = target: Neurogenic locus notch homolog protein 2 (Homo sapiens) (UniProt Q04721); test: small molecules binding Notch2 protein – biochemical, small-molecule microarray, 635 nm fluorescence, stem cell growth factors, primary screen (AID 1073); details: higher = more signal
[6] = target: Pro-neuregulin-1, membrane-bound isoform (Homo sapiens) (UniProt Q02297); test: small molecules binding neuregulin-1 protein – biochemical, small-molecule microarray, fluorescence 635/667, psychiatric disease protein project, primary screen (AID 1075); details: NRG1 binding, 635 nm fluorescence, higher = more signal;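 also: score combines 667 nm spot fluorescence with signal to noise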
[7] = system: Neuregulin-1 EGF-like domain; test: small molecules binding NRG1 EGF domain – biochemical, small-molecule microarray, 635 nm fluorescence, primary screen (AID 1081); details: higher = more signal;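 also: binding of the protein to compounds printed on small-molecule microarray slides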
[8] = FRG1 expression reporter modulators in myotubes – cell-based, C2C12 myotubes, firefly/Renilla luciferase, luminescence, FRG1 inhibition for FSHD, primary screen (AID 1084); details: FRG1 promoter luciferase, higher = more signal, called active from +8 up or from −8 down
[9] = small molecules captured by biotinylated probe aFST – biochemical, small-molecule microarray, fluorescence 635/667, stem cell growth factor project, primary screen (AID 1086); details: higher = more signal;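 also: score merges 667 nm fluorescence with signal-to-noise of each printed compound spot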
[10] = binders of probe aHhip on microarray, primary screen, stem cell growth factor project, biochemical, small-molecule microarray, fluorescence 635/667 (AID 1087); details: higher = more signal;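 also: score merges spot fluorescence at 667nm with spot signal to noise ratio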
[11] = system: PRMT1 (protein arginine N-methyltransferase 1); test: small molecules binding arginine methyltransferase PRMT1 – biochemical, small-molecule microarray, 635 nm fluorescence, primary screen (AID 1088); details: higher = more signal;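 also: binding of Prmt1 protein to compounds spotted on small-molecule microarray slides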
[12] = growth effects on S. cerevisiae YJM789 – YJM789 clinical isolate, OD600, 24 h, basal, primary screen (AID 1089); details: higher = more signal, called active from +8 up or from −8 down;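 also: growth of clinical yeast isolate S. cerevisiae YJM 789 seeded 1000 cells per well; test concentration not given here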
[13] = S. pombe growth modifiers, basal conditions – strain 972, OD600, 24 h, no modulator, primary screen (AID 1090);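 also: basal condition with compound alone and no growth modifier present; test concentration not given here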; details: S. pombe 972 growth, higher = more signal, called active from +8 up or from −8 down
[14] = budding yeast growth modifiers under rapamycin – strain BY4716, OD600, 96 h, primary screen (AID 1091); also: test concentration not given here; details: S. cerevisiae BY4716 + rapamycin, higher = more signal, called active from +8 up or from −8 down
[15] = target: Torsin-1A-interacting protein 2 (Homo sapiens) (UniProt Q8NFQ8); test: small molecules binding lysate-expressed LULL1 – cell lysate, human LULL1 lysate, 635/667 nm fluorescence, primary screen (AID 1092); details: small-molecule microarray, hLULL1 lysate binding, 635 nm fluorescence; higher = more signal;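 also: probe is lysate of COS7 cells overexpressing human LULL1; score merges per-feature 667 nm fluorescence with signal-to-noise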
[16] = optical density change of DRC41 E. coli – strain DRC41, OD650, 24 h, E. coli filamentation project, primary screen (AID 1093);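 also: MC1000 strain lacking acrAB efflux and sulA so SOS filamentation is blocked; test concentration not given here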; details: E. coli DRC41 growth, higher = more signal, called active from +8 up or from −8 down
[17] = probe aLefty2 binding to arrayed compounds – biochemical, biotinylated probe, 635/667 nm fluorescence, primary screen (AID 1094); details: small-molecule microarray, higher = more signal;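 also: score merges spot fluorescence near 667 nm with spot signal-to-noise ratio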
[18] = system: Noggin (protein binding on small-molecule microarray); test: small molecules binding Noggin protein – biochemical, 635/667 nm fluorescence, primary screen (AID 1095); details: 635 nm fluorescence, higher = more signal;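 also: score merges 667 nm feature fluorescence with signal to noise over triplicate slides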
[19] = target: Neurogenic locus notch homolog protein 3 (Homo sapiens) (UniProt Q9UM47); test: small molecules binding NOTCH3 protein – biochemical, 635/667 nm fluorescence, primary screen (AID 1096); details: small-molecule microarray, 635 nm fluorescence, higher = more signal
[20] = probe aEGFR binding to arrayed compounds – biochemical, biotinylated probe, 635/667 nm fluorescence, primary screen (AID 1097); details: small-molecule microarray, higher = more signal;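 also: probe is a biotinylated anti-EGFR antibody binding compounds printed on slides; score combines fluorescence near 667 nm and signal to noise of each spot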

Chain of Neurogenic locus notch homolog protein 2 (Homo sapiens) (Q04721 whole entry, looked up, canonical isoform): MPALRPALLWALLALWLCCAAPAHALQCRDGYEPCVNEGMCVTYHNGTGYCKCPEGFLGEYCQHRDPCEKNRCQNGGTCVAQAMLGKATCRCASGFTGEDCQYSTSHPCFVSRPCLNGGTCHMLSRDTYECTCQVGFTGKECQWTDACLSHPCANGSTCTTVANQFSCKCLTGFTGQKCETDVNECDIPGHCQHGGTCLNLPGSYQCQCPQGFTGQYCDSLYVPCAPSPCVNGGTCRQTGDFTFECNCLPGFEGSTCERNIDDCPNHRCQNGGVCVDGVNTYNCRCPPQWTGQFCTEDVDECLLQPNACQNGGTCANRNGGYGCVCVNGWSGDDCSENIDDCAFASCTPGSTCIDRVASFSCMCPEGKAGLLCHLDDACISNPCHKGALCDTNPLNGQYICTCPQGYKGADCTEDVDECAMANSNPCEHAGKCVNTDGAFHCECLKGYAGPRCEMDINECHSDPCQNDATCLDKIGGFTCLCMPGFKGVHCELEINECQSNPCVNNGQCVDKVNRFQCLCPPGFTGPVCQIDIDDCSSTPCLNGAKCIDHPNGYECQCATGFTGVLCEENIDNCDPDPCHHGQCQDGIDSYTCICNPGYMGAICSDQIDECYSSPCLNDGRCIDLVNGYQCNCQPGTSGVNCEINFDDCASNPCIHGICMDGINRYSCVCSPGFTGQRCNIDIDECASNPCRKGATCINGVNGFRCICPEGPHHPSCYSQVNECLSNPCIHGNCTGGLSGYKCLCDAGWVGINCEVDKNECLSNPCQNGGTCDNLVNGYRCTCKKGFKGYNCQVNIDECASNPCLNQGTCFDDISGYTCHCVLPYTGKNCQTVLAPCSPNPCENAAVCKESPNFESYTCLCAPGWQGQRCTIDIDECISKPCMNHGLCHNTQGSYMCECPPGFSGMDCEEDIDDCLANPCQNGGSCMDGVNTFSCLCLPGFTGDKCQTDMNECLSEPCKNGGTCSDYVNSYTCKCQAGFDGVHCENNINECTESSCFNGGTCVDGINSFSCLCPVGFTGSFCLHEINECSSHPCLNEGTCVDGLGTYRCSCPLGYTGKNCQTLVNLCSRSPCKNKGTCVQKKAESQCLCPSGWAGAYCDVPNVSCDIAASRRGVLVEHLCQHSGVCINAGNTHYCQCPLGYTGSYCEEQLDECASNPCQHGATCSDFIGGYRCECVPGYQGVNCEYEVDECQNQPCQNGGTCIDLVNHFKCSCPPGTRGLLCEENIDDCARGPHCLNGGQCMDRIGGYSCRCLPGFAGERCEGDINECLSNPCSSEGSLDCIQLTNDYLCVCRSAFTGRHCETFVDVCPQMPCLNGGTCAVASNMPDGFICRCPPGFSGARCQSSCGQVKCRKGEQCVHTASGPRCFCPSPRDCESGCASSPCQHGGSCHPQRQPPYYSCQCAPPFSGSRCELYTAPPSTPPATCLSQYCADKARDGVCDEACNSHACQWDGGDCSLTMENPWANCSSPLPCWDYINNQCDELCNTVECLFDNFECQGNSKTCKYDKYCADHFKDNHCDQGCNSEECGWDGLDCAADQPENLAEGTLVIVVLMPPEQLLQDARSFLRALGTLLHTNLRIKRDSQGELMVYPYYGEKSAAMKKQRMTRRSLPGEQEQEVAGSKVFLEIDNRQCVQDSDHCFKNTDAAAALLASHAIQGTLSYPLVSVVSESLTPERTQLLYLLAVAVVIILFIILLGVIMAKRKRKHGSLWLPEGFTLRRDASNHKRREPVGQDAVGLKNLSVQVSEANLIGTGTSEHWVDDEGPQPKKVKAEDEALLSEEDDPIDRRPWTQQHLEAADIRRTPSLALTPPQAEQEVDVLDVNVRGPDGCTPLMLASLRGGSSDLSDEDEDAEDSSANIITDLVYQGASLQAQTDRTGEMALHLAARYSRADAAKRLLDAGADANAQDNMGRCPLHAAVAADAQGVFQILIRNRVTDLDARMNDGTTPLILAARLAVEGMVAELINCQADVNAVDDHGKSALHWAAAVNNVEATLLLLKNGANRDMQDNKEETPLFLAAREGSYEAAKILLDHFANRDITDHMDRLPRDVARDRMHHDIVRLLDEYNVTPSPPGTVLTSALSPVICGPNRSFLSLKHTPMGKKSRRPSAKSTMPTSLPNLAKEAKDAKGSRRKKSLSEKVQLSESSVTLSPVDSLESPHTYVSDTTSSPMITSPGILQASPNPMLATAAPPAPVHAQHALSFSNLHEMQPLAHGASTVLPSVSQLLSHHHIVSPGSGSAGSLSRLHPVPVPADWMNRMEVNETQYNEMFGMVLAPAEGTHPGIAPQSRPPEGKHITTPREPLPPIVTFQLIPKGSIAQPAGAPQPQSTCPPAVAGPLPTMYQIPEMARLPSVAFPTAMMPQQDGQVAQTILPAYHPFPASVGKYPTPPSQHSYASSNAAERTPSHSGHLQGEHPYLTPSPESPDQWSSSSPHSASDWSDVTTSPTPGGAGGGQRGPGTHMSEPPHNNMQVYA
Chain of Pro-neuregulin-1, membrane-bound isoform (Homo sapiens) (Q02297 whole entry, looked up, the tested form may be a part, canonical isoform): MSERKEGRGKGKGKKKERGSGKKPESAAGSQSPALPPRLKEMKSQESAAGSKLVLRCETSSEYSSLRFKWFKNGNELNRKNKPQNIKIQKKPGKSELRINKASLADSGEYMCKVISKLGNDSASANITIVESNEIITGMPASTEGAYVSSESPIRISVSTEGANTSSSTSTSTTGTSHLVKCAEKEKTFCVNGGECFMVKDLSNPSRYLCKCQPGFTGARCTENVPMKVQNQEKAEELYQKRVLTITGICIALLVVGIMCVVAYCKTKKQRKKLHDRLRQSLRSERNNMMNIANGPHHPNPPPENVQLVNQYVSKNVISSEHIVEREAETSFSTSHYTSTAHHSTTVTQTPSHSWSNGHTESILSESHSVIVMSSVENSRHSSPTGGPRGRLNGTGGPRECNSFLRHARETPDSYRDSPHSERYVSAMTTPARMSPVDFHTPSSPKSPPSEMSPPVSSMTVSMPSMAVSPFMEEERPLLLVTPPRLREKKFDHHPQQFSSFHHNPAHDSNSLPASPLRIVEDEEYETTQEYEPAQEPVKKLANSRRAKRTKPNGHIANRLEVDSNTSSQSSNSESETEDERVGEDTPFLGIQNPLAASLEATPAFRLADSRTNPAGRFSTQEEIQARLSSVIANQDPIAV
Chain of Torsin-1A-interacting protein 2 (Homo sapiens) (Q8NFQ8 whole entry, looked up): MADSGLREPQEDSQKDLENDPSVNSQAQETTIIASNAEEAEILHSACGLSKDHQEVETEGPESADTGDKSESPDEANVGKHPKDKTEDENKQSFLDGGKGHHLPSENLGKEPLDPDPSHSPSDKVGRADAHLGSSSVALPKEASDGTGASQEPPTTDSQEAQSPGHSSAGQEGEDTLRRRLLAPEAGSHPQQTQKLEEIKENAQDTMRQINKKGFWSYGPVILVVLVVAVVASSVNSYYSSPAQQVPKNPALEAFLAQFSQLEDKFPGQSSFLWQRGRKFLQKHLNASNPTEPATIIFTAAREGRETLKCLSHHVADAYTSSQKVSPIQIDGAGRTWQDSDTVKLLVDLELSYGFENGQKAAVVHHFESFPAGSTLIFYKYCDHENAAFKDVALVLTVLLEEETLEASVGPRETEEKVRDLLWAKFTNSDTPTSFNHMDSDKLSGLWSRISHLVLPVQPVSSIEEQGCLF

SMILES	composite z-score [1]	composite z-score [2]	composite z-score [3]	composite z-score [4]	composite z-score [5]	composite z-score [6]	composite z-score [7]	z-score [8]	composite z-score [9]	composite z-score [10]	composite z-score [11]	z-score [12]	z-score [13]	z-score [14]	composite z-score [15]	z-score [16]	composite z-score [17]	composite z-score [18]	composite z-score [19]	composite z-score [20]
Cc1cc2c(nc1C)CCCCN2CC(C)ON=C1[C@H]2CCn3c(=O)n(-c4ccccc4)c(=O)n3[C@H]2[C@H](O)[C@@H]2O[C@H]12 (stereo not given in full)	-0.455	0.288	0.0051	0.756	0.942	-0.349	0.8	-0.446 (inactive)	0.557	-0.0346	0.208	0.678 (inactive)	-0.167 (inactive)	0.103 (inactive)	0.998	0.777 (inactive)	0.106	0.439	0.258	-0.0922
CCOC(=O)[C@H](CC(C)C)NC(=O)CCC1CC(OC(=O)NCc2ccc3c(c2)OCO3)CC2(CCCC(COC(=O)NCC3CCCCC3)O2)O1 (stereo not given in full)	-0.203	1.06	-0.11	0.443	0.6	0.292	1.02	0.807 (inactive)	0.293	-0.255	1.24	0.192 (inactive)	-0.0848 (inactive)	-0.113 (inactive)	1.49	0.409 (inactive)	-0.323	0.553	1.09	-0.109
COC(=O)[C@@H]1CC[C@H](C)[C@@H](c2ccc(C)cc2)N1C(=O)c1ccc(C=NOC[C@@H](C)[C@H](OCc2ccccc2)C(C)C)cc1	-0.613	0.191	-0.0707	0.41	1.13	0.855	1	-0.229 (inactive)	0.38	0.0373	1.55	-2.56 (inactive)	-6.29 (inactive)	-1.51 (inactive)	1.3	0.862 (inactive)	-0.244	0.573	1.09	0.102
CCOC(=O)NN=C1C[C@@H](O)[C@@H](O)[C@@H]2[C@@H]3C(=O)N(c4cccc(Oc5ccccc5)c4)C(=O)[C@@H]3CC[C@H]12	-0.441	0.192	-0.187	0.221	0.615	0.855	0.234	-0.0124 (inactive)	0.0755	-0.0645	0.626	-1.57 (inactive)	-0.216 (inactive)	-0.873 (inactive)	0.0068	-0.998 (inactive)	-0.175	0.311	0.589	-0.0371
O=C1[C@H]2[C@H]3[C@H](O)[C@H](O)CC(=NOCc4ccccc4)[C@@H]3CC[C@H]2C(=O)N1C[C@@H]1CCCO1	-0.278	-0.22	-0.116	-0.125	0.176	0.0461	-0.288	1.36 (inactive)	0.271	-0.27	-0.423	-0.857 (inactive)	0.767 (inactive)	-0.369 (inactive)	0.292	1.27 (inactive)	-0.114	0.228	0.237	-0.0151
CCOC(=O)[C@H](CC(C)C)NC(=O)CCC1CC(OC(=O)NCc2cccc3ccccc23)CC2(CCCC(COC(=O)NCc3ccncc3)O2)O1 (stereo not given in full)	-0.678	0.298	-0.151	0.633	1.12	0.547	0.783	-0.689 (inactive)	0.407	-0.236	1.56	0.649 (inactive)	0.462 (inactive)	0.678 (inactive)	1.58	0.409 (inactive)	-0.166	0.433	0.789	0.157
CCOC(=O)NN=C1C[C@@H](O)[C@@H](O)[C@@H]2[C@@H]3C(=O)N([C@@H](C)c4ccccc4)C(=O)[C@@H]3CC[C@H]12	-0.322	-0.0183	-0.085	0.321	0.453	-0.0718	0.0602	-0.223 (inactive)	0.252	0.138	0.215	-0.612 (inactive)	0.366 (inactive)	-0.222 (inactive)	0.261	0.352 (inactive)	-0.0458	0.264	0.507	0.0122
CC=CC1=C(CO)C(=O)[C@@H]2O[C@@H]2C1=O	-0.538	-0.45	-0.093	0.0736	-0.126	-0.719	0.687	-0.078 (inactive)	-0.212	-0.0994	0.114	-0.767 (inactive)	-0.738 (inactive)	-0.624 (inactive)	-1.02	0.199 (inactive)	-0.199	1.58	0.406	0.0083
CCOC(=O)[C@H](CC(C)C)NC(=O)CCC1CC(OC(=O)NCc2ccc3c(c2)OCO3)CC2(CCCC(COC(=O)NCCCN3CCCC3=O)O2)O1 (stereo not given in full)	-0.303	0.322	-0.087	0.706	0.99	0.817	0.984	0.584 (inactive)	0.465	-0.0645	1.49	-0.0618 (inactive)	0.162 (inactive)	-0.474 (inactive)	1.94	0.485 (inactive)	-0.166	1.36	1.04	-0.0271
COC(=O)CC=C[C@@H](C)[C@@H](C=NOCC[C@@H]1C=C[C@H](OC(C)=O)[C@@H](COC(C)=O)O1)OC	-0.413	0.174	0.0144	0.502	0.193	-0.0568	0.813	0.799 (inactive)	0.0492	0.0053	1.08	0.355 (inactive)	-0.295 (inactive)	0.474 (inactive)	0.431	-0.152 (inactive)	-0.0321	0.405	0.308	0.0754
